Compound activity from PubChem.
DT40 TDP1 CPT – DT40-hTDP1 cell growth loss with CPT. chicken DT40 Tdp1-/-;hTDP1 cells + 20 nM CPT, ATP luminescence, 48 h. Potency, µM (doses to about 46.2 µM), inactives show top-dose activity change, negative = growth inhibition, most hits filed as inhibitors. 420,000 compounds, 12% hits. AID 686979; further: potency means the concentration at half of the fitted maximal effect; nearly all actives have a fitted effect of over 55% in size
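Cell growth measured by CellTiter-Glo luminescence after a minimum 48 h, 37 C compound exposure with 20 nM CPT in Tdp1-knockout DT40 cells stably expressing hTDP1, seeded 400/well; qHTS titration format.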
DT40 TDP1 no CPT – qHTS for Inhibitors of human tyrosyl-DNA phosphodiesterase 1 (TDP1): qHTS in cells in absence of CPT. 420,000 compounds, 15% hits. AID 686978, 2013. Potency, µM (titrated, usually from 46.2 µM), for inactives: at the top dose activity change, negative = growth inhibition, actives largely listed as inhibitors. DT40 Tdp1-/- hTDP1 cells, no CPT, ATP luminescence, 48 h; further: potency means the concentration at half of the fitted maximal effect; nearly all actives have a fitted effect of over 55% in size
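Compound effects on proliferation are scored in DT40 Tdp1-/-;hTDP1 cells in the absence of CPT. ATP levels (CellTiter-Glo luminescence) are recorded after a ≥48 hr, 37 °C incubation.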
HT1080 IDH1KD tx – kills HT-1080 cells with IDH1 knockdown; HT-1080 IDH1 knockdown viability, ATP luminescence, 48 h; Potency, µM (titrated, usually from 46.1 µM), inactives show at the top dose activity, negative = toxicity, most hits filed as cytotoxic; 360,000 compounds, 2% hits;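 further: potency means the concentration at half of the fitted maximal effect; 0% = DMSO wells and -100% = cell-free medium wells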
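HT-1080-IDH1KD cells (IDH1 knocked down), 750/well in RPMI with 5% FBS, treated with compound 48 h at 37 degrees C. Viability by CellTiter-Glo luminescence, normalised to DMSO and no-cell wells; concentration-response curves classed.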
HT1080NT lethal – kills 2HG-producing HT-1080-NT fibrosarcoma cells | HT-1080-NT fibrosarcoma viability, CellTiter-Glo ATP luminescence, 48 h | 360,000 compounds, 1.6% hits | Potency, µM (doses to about 46.1 µM), inactives show top-dose activity, negative = less viability, most hits filed as cytotoxic;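 further: NT is the 2HG producing partner of a matched IDH1 knockdown line; potency means the concentration at half of the fitted maximal effect; 0% = DMSO-treated cells and -100% = media-only wells without cells; nearly all actives have a fitted effect of over 55% in size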
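Luminescent CellTiter-Glo readout after 48 hours of compound exposure at 37 degrees C defined viability of HT-1080-NT cells. Activity was normalized to DMSO wells and cell-free media wells; concentration-response curves were fitted and assigned curve classes.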
ELG1 repair inh – blocks ELG1-dependent DNA repair in HEK293T cells; HEK293T ELG1-luciferase reporter, luminescence, 16 h; DNA damage induced by 5-fluorouridine; Potency, µM (highest dose often 46.1 µM), for the others: at the top dose activity change, negative = inhibition, usual class: inhibitors; 330,000 compounds, 2.3% hits; AID 504467; further: potency means the concentration at half of the fitted maximal effect; nearly all actives have a fitted effect of over 55% in size
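5-Fluorouridine DNA damage + compound/DMSO, 2,000 cells/well, 16 h, 37 °C/5% CO2. ONE-Glo, 30 min RT, luminescence. Readout = decrease in reporter signal.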
IL-1B inflam inh – blocks inflammasome-driven IL-1 beta release; activity change, % at 57.5 µM; THP-1 LPS/ATP IL-1B secretion, AlphaLISA, 16 h; stronger effect = lower value; 360,000 compounds, 4.7% hits; in the data active means activity change below about -50%; inconclusive means mostly about -30% to -49%
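THP-1 cells pretreated 1 hr with compounds (up to 57.5 uM final), then stimulated with LPS (250 ng/mL final) plus ATP (1.25 mM final); secreted IL-1B measured by AlphaLISA after 16 hr, decreased signal indicating inhibition.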
* = called active by the depositor; ? = inconclusive; nt = not tested or not shown; [ ] = dose if it differs, or a comment. The list is not random: actives were taken first. Their share in the collection is about 19%. Unless noted, the call rests on the fitted dose curve; in most records, active means well fitted curve in the direction sought with a large enough effect; inconclusive means small, poorly fitted or top-dose-only effect, or another doubt; inactive means no such curve, though single readings can be large; an effect the other way counts as inactive or inconclusive. Unless noted, on the % scale 0 is the no-effect control and ±100 the full control effect.

SMILES	DT40 TDP1 CPT	DT40 TDP1 no CPT	HT1080 IDH1KD tx	HT1080NT lethal	ELG1 repair inh	IL-1B inflam inh
COc1ccc(-c2noc(CSc3nnc(Cc4ccccc4)n3-c3ccc(F)cc3)n2)cc1	?	16.4µM*	nt	nt	nt	nt
COc1cccc2c(=O)cc(C)n(CC(=O)Nc3ccc(C)c(C)c3)c12	?	14.6µM*	-27.6%	?	?	-7.7
CC(=O)NC(CC(C)C)C(=O)NC(Cc1ccccc1)C(=O)CCl (centres undefined)	2.31µM*	2.59µM*	?	-14.1%	nt	-98.1*
O=C(c1ccccc1-n1cccn1)N1CCc2c([nH]c3ccccc23)C1c1ccccn1 (centres undefined)	10.3µM*	10.3µM*	-5.2%	-27.7%	?	-10.5
CCCC(=O)N1CCCN(c2nc(N)c3cc(OC)c(OC)cc3n2)CC1	-5.1%	-20.6%	nt	nt	nt	nt
COC(=O)C1OC(=O)C2OC23[C@]2(C)C(OC(C)=O)CC4C(C)(C)C(=O)CC[C@]4(C)C2CC[C@@]13C (some centres undefined)	-1.7%	3.5%	nt	nt	nt	nt
Cn1c(=O)c2c(nc(NCc3ccc4c(c3)OCO4)n2Cc2ccc(F)cc2)n(C)c1=O	9.2µM*	6.51µM*	?	?	?	-18.3
CC(CNS(=O)(=O)c1ccc2c(c1)NC(=O)CCS2)c1ccccc1 (centres undefined)	-27.9%	-24.4%	-10.9%	-10.6%	0.7%	10.6
Cc1ccc(NC(=O)Cn2cnc3c(NCc4ccccc4)ncnc32)cc1C	-8.3%	-6.8%	6.3%	17.5%	14.0%	28.0
COc1ccc(CNC(=O)C2CCN(S(=O)(=O)c3ccc4c(ccn4C)c3)CC2)cc1	-4.8%	?	nt	nt	nt	nt
Cc1cc(C)c(C#N)c(Nc2ccccc2Cl)n1	5.9%	2.2%	2.6%	?	6.3%	18.4
COc1ccc(CNc2ncnc3c2c(-c2ccccc2)cn3-c2ccccc2)cc1	?	20.6µM*	nt	nt	nt	nt
CCOC(=O)c1sc(NC(=O)c2cc3nc(-c4ccccc4)cc(C(F)(F)F)n3n2)c(C(=O)OCC)c1C	-19.8%	-19.5%	nt	nt	nt	nt
C=CCN(CC=C)CCOc1cccc2ccccc12	-2.2%	?	-12.8%	-5.7%	-0.3%	-57.4*
CCOc1ccc(CC(=O)Nc2c(C(=O)c3ccc(F)cc3)oc3ccc(Cl)cc23)cc1OCC	-5.1%	-2.4%	nt	nt	nt	nt
Cc1ccc(C(=O)c2cn[nH]c2-c2ccccc2O)cc1	?	?	1.2%	1.6%	?	-8.5
CC(C)C(=O)NCCc1nc2ccccc2n1CCc1ccccc1	?	20.6µM*	25.1%	0.6%	-5.7%	-63.3*
COc1ccc(S(=O)(=O)N(C)CC(=O)N2CCN(c3ccccc3)CC2)cc1	-6.6%	-23.0%	12.0%	10.5%	?	-15.1
CCOC(=O)[C@]12CCC=C1N(CCC1=CCCCC1)C(=O)[C@H](CC(=O)NCCC(C)C)C2	?	16.4µM*	-14.8%	5.2%	nt	0.0
CCOc1ccccc1NC(=O)c1ccc(S(=O)(=O)N2CCCCC2)cc1	-2.5%	-17.1%	4.4%	16.5%	-13.9%	-18.8
FC(F)(F)c1ccc(NC(=S)NCc2ccccc2)cc1	14.6µM*	?	?	?	-13.7%	-62.5*
O=C(NCCCN1CCOCC1)c1ccc2c(=O)n(Cc3cccc(Br)c3)c(=S)[nH]c2c1	-17.1%	?	?	?	-4.2%	-64.7*
CC(=O)c1ccc(OCCCC(=O)N2CCN(S(=O)(=O)c3ccc(C)cc3C)CC2)cc1	?	?	8.4%	4.0%	?	-19.3
COc1ccc(CCNC(=O)C(=O)NCC2CCCN2S(=O)(=O)c2ccccc2)cc1OC (centres undefined)	?	13µM*	-16.6%	-10.3%	?	-23.0
COc1ccccc1CCNC(=O)Cc1c(C)c2c(O)cc(C)cc2oc1=O	?	-30.7%	nt	nt	nt	nt
SMILES	DT40 TDP1 CPT	DT40 TDP1 no CPT	HT1080 IDH1KD tx	HT1080NT lethal	ELG1 repair inh	IL-1B inflam inh
COc1ccccc1N1CCN(c2nc(CNC(=O)c3cc(C)oc3C)nc3ccccc23)CC1	-19.9%[9.04 µM]	?	nt	nt	nt	nt
Cc1ccc(S(=O)(=O)N2CCCCC2)cc1NC(=O)COC(=O)c1cccc(O)c1	-27.3%	-12.3%	2.9%	0.1%	nt	29.0
CC(C)(C)c1ccccc1OCCCCCNCCO	?	?	?	?	0.2%	-53.3*
Cc1ccc(S(=O)(=O)N2CCCC2C(=O)NCCc2ccccc2)cc1 (centres undefined)	-14.1%	14.6µM*	-3.0%	-1.0%	0.0%	-2.7
Cc1ccc(-c2cc3c(n2-c2ccccc2F)CC(C)(C)CC3=O)cc1	18.4µM*	13µM*	nt	nt	nt	nt
O=C(OCC(=O)C12CC3CC(CC(C3)C1)C2)c1ccccc1O	?	?	9.9%	-0.9%	14.0%	1.0
Cc1cccc(-n2nnc(-c3nc(-c4ccccc4)no3)c2N)c1C	-10.9%	-22.8%	nt	nt	nt	nt
O=C(Nc1ccc(OC(F)(F)F)cc1)c1nc2ccccc2nc1N1CCCCC1	-25.0%	-15.4%	nt	nt	nt	nt
CCCCn1c(=N)n(CC(=O)c2ccc(Br)s2)c2ccccc21	5.17µM*	4.11µM*	?	?	?	-97.9*
CC(C)CC(NC(=O)OCc1ccccc1)C(=O)NC(Cc1c[nH]c2ccccc12)C(=O)O (centres undefined)	-11.1%	-11.2%	18.4%	?	nt	12.0
O=[N+]([O-])/C(C=Nc1ccccc1O)=C\Nc1ccccc1O	8.2µM*	16.4µM*	?	-13.6%	-9.9%	0.0
COc1cc(-c2cc(C)c3c(OC)ccc(OC)c3n2)cc2c1OCCN(Cc1cn(C)nc1C)C2	32.7%[9.04 µM]	-21.9%	nt	nt	nt	nt
COc1ccc(NC(=O)CSc2ccc(-c3ccccn3)nn2)cc1OC	23.1µM*	16.4µM*	1.7%	13.8%	27.0%	73.1
CCOC(=O)c1c(NC(=O)c2ccc(S(=O)(=O)N(C)C)cc2)sc2c1CCN(C)C2	23.1µM*	16.4µM*	nt	nt	nt	nt
Cc1cc(-n2c(C)cc(C(=O)CSc3ccc4c(c3)OCCO4)c2C)no1	?	25.9µM*	-9.3%	-10.0%	?	-18.1
Cc1ccc2c(c1)[nH]c1c(=O)n(CCN3CCCCC3)cnc12	-4.2%	-11.2%	1.2%	0.2%	2.8%	13.7
Cn1nnnc1SCCCNCc1ccc(-c2ccc(Br)cc2)o1	20.6µM*	?	nt	nt	nt	nt
CCN(CC)C(=O)[C@H]1C[C@H](CC(=O)NCCN2CCOCC2)C(=O)N2CCc3c([nH]c4cc(-c5ccco5)ccc34)[C@]12C	20.6µM*	?	-6.2%	-3.1%	4.1%	18.4
COc1ccc(Cc2nc(C(=O)Nc3ccc(F)cc3)cs2)cc1	-19.2%	?	?	-18.3%	-21.9%	-8.8
Cc1cccc(N=c2oc3cc(O)ccc3cc2C(N)=O)c1	?	14.6µM*	?	?	4.61µM*	-19.4
